Assay results reported in PubChem BioAssay AID652154 (Broad Institute, 2013).
The whole screen tested about 360,000 compounds, of which about 4,200 (1.2%) were called active. What follows is part of a selection rich in actives, with near analogues and random picks from the rest. A number with no mark means an inactive call.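 The calls were made as follows: active = mean replicate inhibition at least 60% with every replicate also reaching 60%; inconclusive = only one of the two criteria is met; inactive = mean below 60% and not all replicates reaching 60%.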

assay: PAX8 transcriptional activity inhibition in RMG-I – RMG-I cells, luciferase, single concentration, primary screen (AID 652154); settings: RMG-I TPO-luciferase reporter, SteadyGlo, 24 h; at 12.6 µM; active compounds read high;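 also: luciferase light reporting Pax8 driven TPO promoter activity; plate controls were median of neutral control wells for no effect and mitoxantrone controls for full effect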

Row | Compound | inhibition
1 | CC(C)c1cc(C(=O)N/N=C/C(Br)=C/c2ccccc2)n[nH]1 | 74.5% (active)
2 | COc1ccc(NC(=O)N(C)C[C@@H]2OCCCC[C@@H](C)Oc3ccc(NS(=O)(=O)c4ccc(Cl)cc4)cc3C(=O)N([C@H](C)CO)C[C@H]2C)cc1 | 63.7% (active)
3 | CCCN(C)C[C@H]1Oc2cc(C#CCC3CCCC3)ccc2S(=O)(=O)N([C@@H](C)CO)C[C@@H]1C | 2%
4 | Cn1cnc(CCNC(=O)[C@H]2[C@H](CO)[C@H]3Cn4c(cccc4=O)[C@H]3N2C(=O)Nc2ccccc2)c1 | -6.72%
5 | C[C@H](O)C#Cc1ccc2c(c1)O[C@@H](CN(C)Cc1cncnc1)[C@H](C)CN([C@H](C)CO)S2(=O)=O | 8.97%
6 | COc1cc(C2C(C(=O)Nc3ccccc3OC)=C(C)Nc3ncnn32)ccc1O (stereo unspecified) | 24.6%
7 | C[C@@H]1CCCCO[C@H](CN(C)C(=O)Nc2ccccc2)[C@H](C)CN([C@H](C)CO)C(=O)c2cc(NC(=O)Nc3ccccc3)ccc2O1 | 10.5%
8 | OC[C@H]1[C@H](c2ccc(-c3ccccc3F)cc2)[C@H]2CN(Cc3cncnc3)CCCCN21 | 1.13%
9 | C[C@@H]1CCCCO[C@@H](CN(C)Cc2ccccc2)[C@H](C)CN([C@H](C)CO)C(=O)c2cc(NC(=O)Nc3cccc4ccccc34)ccc2O1 | 73.4% (active)
10 | Cc1cccc(NC(=O)C2CCN(S(=O)(=O)c3cccc4cccnc34)CC2)c1 | 11.9%
11 | COc1ccc(NC(=O)Nc2ccc3c(c2)C(=O)N([C@H](C)CO)C[C@@H](C)[C@H](CN(C)Cc2ccc(Cl)c(Cl)c2)OCCCC[C@@H](C)O3)cc1 | 57.5%
12 | C[C@@H]1CN([C@H](C)CO)C(=O)c2cc(C#Cc3cccnc3)cnc2O[C@@H]1CN(C)Cc1ccc(F)cc1 | -16.3%
13 | COc1ccc(NC(=O)N(C)C[C@H]2OCCCC[C@@H](C)Oc3ccc(NS(=O)(=O)c4ccc(F)cc4)cc3C(=O)N([C@@H](C)CO)C[C@@H]2C)cc1 | 1.37%
14 | Cc1ccccc1-c1ccc([C@@H]2[C@@H](CO)N3CCCCN(C(=O)Nc4cccc(F)c4)C[C@H]23)cc1 | 10.4%
15 | C[C@H]1CN([C@@H](C)CO)C(=O)c2c(c3ccccc3n2C)-c2ccccc2CO[C@@H]1CN(C)Cc1ccc2c(c1)OCCN2C | -18%
16 | C[C@@H]1CCCCO[C@H](CN(C)S(C)(=O)=O)[C@@H](C)CN([C@H](C)CO)C(=O)c2cc(NS(=O)(=O)c3ccc(Cl)cc3)ccc2O1 | 7.33%
17 | C[C@@H]1CCCCO[C@H](CN(C)Cc2ccccc2)[C@H](C)CN([C@@H](C)CO)C(=O)c2cc(NC(=O)Nc3cccc4ccccc34)ccc2O1 | 21%
18 | C[C@@H]1CN([C@H](C)CO)C(=O)c2cccc(NC(=O)c3ccncc3)c2O[C@@H]1CN(C)C | -8.91%
19 | CC(C)Cc1nnc(NC(=O)CCNC(=O)c2ccccc2Cl)s1 | -15.6%
20 | CN1CCN(c2ccc(NC(=O)c3ccc4c(c3)[nH]c(=O)n4Cc3ccc(F)cc3)cc2)CC1 | 1.33%
21 | COc1ccc(S(=O)(=O)Nc2ccc3c(c2)C(=O)N([C@@H](C)CO)C[C@H](C)[C@H](CN(C)Cc2ccc(C(F)(F)F)cc2)OCCCC[C@@H](C)O3)cc1 | 94.8% (active)
